Reference: PubChem BioAssay
Unmarked numbers belong to inactive results. For some of these results: Results with a measured potency or affinity are listed apart. Activity calls are given as the source filed them. Unless noted, how the calls were made is not given here.

Key:
[1] = antimalarial activity against Dd2 strain (AID 2302;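 active means growth inhibition above 50% at the single 2 µM test dose, taken to imply half-maximal potency below 2 µM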;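 further: 0% = DMSO untreated growth and 100% = chloroquine plus artemisinin killed control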); conditions: P. falciparum Dd2 in RBCs, LDH growth readout, 72 h; at 2 µM; stronger effect = higher value
[2] = HepG2 cytotoxicity, primary screen, cytotoxicity control for P. falciparum antimalarial project, cell-based, ATP luminescence (AID 2303;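 active means inhibition above 50%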;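 further: 0% = DMSO wells and 100% = digitonin-killed cells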); conditions: HepG2 viability, 24-48 h, at 10 µM, stronger effect = higher value
[3] = target: L-lactate dehydrogenase (Plasmodium falciparum (isolate CDC / Honduras)) (UniProt Q27743); experiment: PfLDH activity inhibition – cell lysate, 3D7 strain, counter-screen for P. falciparum growth inhibition project (AID 2304);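 further: 0% = vehicle and 100% = reference inhibitor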; conditions: P. falciparum 3D7 crude extract, LDH APAD/NBT absorbance; at 2 µM; stronger effect = higher value
[4] = inhibition of 3D7 malaria parasite growth – strain 3D7 (AID 2306);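 further: 0% = DMSO wells and 100% = chloroquine plus artemisinin control wells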; conditions: P. falciparum 3D7 erythrocytic growth, LDH absorbance, 72 h; at 2 µM; stronger effect = higher value
[5] = target: Calcium-dependent protein kinase 1 (Plasmodium falciparum (isolate 3D7)) (UniProt P62344); experiment: PfCDPK1 kinase inhibitors, biochemical, TCAMS library (AID 1159585; cut-off not given, nearly all actives have IC50 up to about 0.98 µM;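 further: inhibitors leave more ATP so luminescence rises with inhibition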); conditions: recombinant PfCDPK1, Kinase-Glo ATP depletion luminescence
[6] = target: Plasmodium falciparum protein kinase 6 (PK6, PF3D7_1337100) (UniProt Q8IDW1); experiment: PfPK6 kinase inhibitors, biochemical, TCAMS library (AID 1159586); conditions: recombinant PfPK6, Kinase-Glo ATP depletion luminescence
[7] = target: Protein kinase 7 (PK7), Plasmodium falciparum 3D7 (PF3D7_0213400) (UniProt Q7YTF7); experiment: inhibition of Plasmodium PK7 catalytic activity – biochemical, TCAMS antimalarial set, Kinase-Glo luminescence (AID 1159587); conditions: recombinant PfPK7, Kinase-Glo ATP depletion luminescence
[8] = target: Calcium-dependent protein kinase 4 (Plasmodium falciparum (isolate 3D7)) (UniProt Q8IBS5); experiment: PfCDPK4 kinase inhibitors, biochemical, TCAMS library (AID 1159588; cut-off not given, nearly all actives have IC50 up to about 0.91 µM); conditions: recombinant PfCDPK4, Kinase-Glo ATP depletion luminescence
Sequence of Calcium-dependent protein kinase 4 (Plasmodium falciparum (isolate 3D7)) (Q8IBS5 whole entry, looked up): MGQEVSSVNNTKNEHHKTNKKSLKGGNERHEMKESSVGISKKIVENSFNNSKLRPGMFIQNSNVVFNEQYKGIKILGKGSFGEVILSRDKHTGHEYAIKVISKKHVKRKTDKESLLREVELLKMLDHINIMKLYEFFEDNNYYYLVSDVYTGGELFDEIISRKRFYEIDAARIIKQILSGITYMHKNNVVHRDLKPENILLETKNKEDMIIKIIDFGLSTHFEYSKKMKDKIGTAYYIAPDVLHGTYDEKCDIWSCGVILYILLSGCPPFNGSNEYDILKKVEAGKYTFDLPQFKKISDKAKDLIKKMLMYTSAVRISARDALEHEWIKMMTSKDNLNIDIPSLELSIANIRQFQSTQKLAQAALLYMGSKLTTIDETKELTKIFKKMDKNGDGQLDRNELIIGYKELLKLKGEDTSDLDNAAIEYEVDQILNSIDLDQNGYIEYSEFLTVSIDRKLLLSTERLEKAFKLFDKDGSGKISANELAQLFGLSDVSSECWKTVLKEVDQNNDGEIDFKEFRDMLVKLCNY

Sequence of Calcium-dependent protein kinase 1 (Plasmodium falciparum (isolate 3D7)) (P62344 whole entry, looked up): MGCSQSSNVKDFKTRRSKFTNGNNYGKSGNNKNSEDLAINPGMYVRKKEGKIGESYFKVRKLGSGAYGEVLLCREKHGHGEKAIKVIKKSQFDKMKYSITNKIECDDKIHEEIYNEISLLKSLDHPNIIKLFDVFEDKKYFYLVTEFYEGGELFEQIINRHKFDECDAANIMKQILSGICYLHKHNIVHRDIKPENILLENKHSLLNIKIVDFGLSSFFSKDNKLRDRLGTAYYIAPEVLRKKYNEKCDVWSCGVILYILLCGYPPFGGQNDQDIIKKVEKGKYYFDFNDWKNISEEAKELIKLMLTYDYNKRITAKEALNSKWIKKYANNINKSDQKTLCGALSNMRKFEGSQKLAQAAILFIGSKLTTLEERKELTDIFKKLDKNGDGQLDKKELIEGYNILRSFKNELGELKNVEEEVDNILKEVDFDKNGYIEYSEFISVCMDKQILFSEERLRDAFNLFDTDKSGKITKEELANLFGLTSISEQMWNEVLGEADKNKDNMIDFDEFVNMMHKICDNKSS
Sequence of Protein kinase 7 (PK7), Plasmodium falciparum 3D7 (PF3D7_0213400) (Q7YTF7 1-343): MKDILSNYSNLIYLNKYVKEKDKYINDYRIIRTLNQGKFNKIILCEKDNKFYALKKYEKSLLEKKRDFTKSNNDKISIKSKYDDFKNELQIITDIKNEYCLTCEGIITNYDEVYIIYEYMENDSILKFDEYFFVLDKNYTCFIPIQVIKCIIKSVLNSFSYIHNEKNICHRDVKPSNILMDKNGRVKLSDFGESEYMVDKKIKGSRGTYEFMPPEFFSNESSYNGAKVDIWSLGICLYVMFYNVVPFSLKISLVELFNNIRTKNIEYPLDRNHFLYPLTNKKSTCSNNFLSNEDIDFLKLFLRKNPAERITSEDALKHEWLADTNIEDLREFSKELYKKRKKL
Sequence of Plasmodium falciparum protein kinase 6 (PK6, PF3D7_1337100) (Q8IDW1 1-305): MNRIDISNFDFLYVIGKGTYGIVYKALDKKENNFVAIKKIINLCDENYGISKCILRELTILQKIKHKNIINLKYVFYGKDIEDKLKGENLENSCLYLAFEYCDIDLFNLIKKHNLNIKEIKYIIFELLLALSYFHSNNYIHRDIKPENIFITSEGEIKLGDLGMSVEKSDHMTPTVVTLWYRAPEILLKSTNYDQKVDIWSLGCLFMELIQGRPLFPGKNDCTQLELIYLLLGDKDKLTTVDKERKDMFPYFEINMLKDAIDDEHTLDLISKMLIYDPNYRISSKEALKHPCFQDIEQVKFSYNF
Sequence of L-lactate dehydrogenase (Plasmodium falciparum (isolate CDC / Honduras)) (Q27743 whole entry, looked up): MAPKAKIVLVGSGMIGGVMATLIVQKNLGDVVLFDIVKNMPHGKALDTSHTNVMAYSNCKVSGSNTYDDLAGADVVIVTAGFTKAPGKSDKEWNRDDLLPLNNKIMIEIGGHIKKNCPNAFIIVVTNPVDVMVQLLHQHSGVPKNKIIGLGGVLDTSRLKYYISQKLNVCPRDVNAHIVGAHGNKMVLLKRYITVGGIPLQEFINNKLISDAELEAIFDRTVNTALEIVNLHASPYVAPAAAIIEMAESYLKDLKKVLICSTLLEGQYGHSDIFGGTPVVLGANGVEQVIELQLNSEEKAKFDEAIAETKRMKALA

| Compound | growth inhibition [1] | inhibition [2] | inhibition [3] [%] | growth inhibition [4] | outcome [5] | outcome [6] | outcome [7] | outcome [8] |
| --- | --- | --- | --- | --- | --- | --- | --- | --- |
| CS(=O)(=O)c1cccc(-c2cnc(N)c3cc(-c4ccc5c(c4)OCO5)ccc23)c1 | 23% | 37% | 1 | 91% (active) | inactive | inactive | inactive | inactive |
| c1ccc(-c2nc(Nc3ccncc3)sc2-c2ccccc2)cc1 | 18% | -5% | 1 | 97% (active) | inactive | inactive | inactive | inactive |
| N#Cc1ccc(-c2ccc(C(=O)NCCCCN3CCC(n4cnc5ccccc54)CC3)cc2)cc1 | 2% | 15% | -3 | 94% (active) | inactive | inactive | inactive | inactive |
| CC(C)n1ncc2c(C(=O)N3CCCc4ccccc43)cc(-c3ccccc3)nc21 | 82% (active) | 5% | 2 | 100% (active) | inactive | inactive | inactive | inactive |
| COc1ccc2nccc([C@@H](O)CN3CCC(NC(=O)Cc4cccc5c(Br)cccc45)CC3)c2c1 | 34% | 15% | -3 | 99% (active) | inactive | inactive | inactive | inactive |
| Cc1cc(N[C@@H](CC(C)C)C(=O)NCc2cccs2)nc(NCCc2ccccc2)n1 | 8% | 1% | -2 | 94% (active) | inactive | inactive | inactive | inactive |
| Cc1cccc(C(=O)Nc2ccc(N3CCCN(Cc4cccc(O)c4)CC3)cc2)c1 | 44% | 2% | -3 | 92% (active) | inactive | inactive | inactive | inactive |
| Cc1[nH]c(C)c(-c2ccc(Br)cc2)c(=O)c1Br | 95% (active) | 9% | 6 | 98% (active) | inactive | inactive | inactive | inactive |
| CN1CCCN(Cc2cccc(-c3ccc(NC(=O)c4cccc(Cl)c4)cc3)c2)CC1 | 10% | 34% | -3 | 90% (active) | inactive | inactive | inactive | inactive |
| Cc1cccc(CN2CCCC3(CCN(Cc4ccccc4O)C3)C2)c1 (stereo not drawn) | 76% (active) | 14% | -3 | 99% (active) | inactive | inactive | inactive | inactive |
| Clc1cc(Cl)c2cc(CN[C@H]3CCC[C@@H]3CNc3nc4ccccc4[nH]3)[nH]c2c1 | 58% (active) | 85% (active) | -1 | 99% (active) | inactive | inactive | inactive | inactive |
| COc1cc2nc(NCCCN3CCCCC3)nc(NCc3ccccc3)c2cc1OC | 3% | 12% | 1 | 102% (active) | inactive | inactive | inactive | inactive |
| C=CCc1cc(Br)ccc1OCCCOc1c(N)nc(N)nc1N | 0% | 47% | 4 | 92% (active) | inactive | inactive | inactive | inactive |
| OCCN1CCN(C(=S)NC2CCCCC2)CC1 | -1% | 49% | 1 | 93% (active) | inactive | inactive | inactive | inactive |
| Cc1ccccc1OCC(=O)Nc1ccc(-c2nc3cc4ccccc4cc3[nH]2)cc1 | 51% (active) | 24% | 2 | 102% (active) | inactive | inactive | inactive | inactive |
| CCCCCCN1CCN(Cc2cccc(NC(=O)c3cc4ccccc4o3)c2)CC1 | 83% (active) | 20% | 3 | 93% (active) | inactive | inactive | inactive | inactive |
| N#Cc1cncc(-c2nc3c(N4CCC(Cc5ccccc5)CC4)cccc3n2CCNCc2ccccc2)c1 | 99% (active) | 2% | -1 | 99% (active) | inactive | inactive | inactive | inactive |
| COc1ccc(Cn2cncc2CN(CCC(C)C)C(=O)c2ccc(Cl)nc2Cl)cc1 | 61% (active) | 19% | -1 | 87% (active) | inactive | inactive | inactive | inactive |
| O=C(Nc1ccc2c(c1)CCN2C1CCN(Cc2csc3ccccc23)C1)c1ccco1 (stereo not drawn) | 95% (active) | -5% | -2 | 95% (active) | inactive | inactive | inactive | inactive |
| CN1CCN(Cc2cccc(-c3ccc4c(Nc5ccc(Oc6cccnc6)cc5)ccnc4c3)c2)CC1 | 100% (active) | 15% | 0 | 100% (active) | inactive | inactive | inactive | inactive |
| O=C(Cc1ccc(-c2ccccc2)cc1)N[C@H]1CCN(Cc2ccc(OCCCN3CCCCC3)cc2)C1 | 27% | 36% | 0 | 99% (active) | inactive | inactive | inactive | inactive |

| Compound | growth inhibition [1] | inhibition [2] | inhibition [3] [%] | growth inhibition [4] | outcome [5] | outcome [6] | outcome [7] | outcome [8] |
| --- | --- | --- | --- | --- | --- | --- | --- | --- |
| COc1ccc2nccc([C@@H](O)CN3CCC(NCc4cc5oc(=O)n(C)c5cc4F)CC3)c2c1 | 72% (active) | -3% | -2 | 99% (active) | inactive | inactive | inactive | inactive |
| N#CCCN1CCN(Cc2ccc(-c3ccc(-c4nc5ccc(F)cc5[nH]4)s3)cc2)CC1 | 38% | 58% (active) | 6 | 99% (active) | inactive | inactive | inactive | inactive |
| O=C(Nc1ccc(Cl)cc1)c1ccc(CN2CCCN(Cc3ccccc3)CC2)cc1 | 2% | 46% | 1 | 96% (active) | inactive | inactive | inactive | inactive |
| Cn1cc(CN2CCCC(COC(c3ccc(F)cc3)c3ccc(F)cc3)C2)cn1 (stereo not drawn) | 100% (active) | 15% | 4 | 98% (active) | inactive | inactive | inactive | inactive |
| COCc1cc(C)nc2sc(C(=O)Nc3cc(C(C)(C)C)ccc3O)c(N)c12 | 57% (active) | -9% | -2 | 85% (active) | inactive | inactive | inactive | inactive |
| COc1c(C2CCN(CCCCNC(=O)C=Cc3cc4cc(Cl)ccc4o3)CC2)ccc2c1CCCC2 | 19% | 33% | 2 | 87% (active) | inactive | inactive | inactive | inactive |
| Cc1ccc(-c2nnc(-c3ccc(C(=O)NC4CCN(Cc5ccc(C#N)cc5)CC4)cc3)o2)cc1Br | 7% | 41% | -5 | 91% (active) | inactive | inactive | inactive | inactive |
| O=C(/C=C/c1ccc(Cl)c(Cl)c1)NCCCCCN1CCC(CCNC(=O)C2(c3ccc(Cl)cc3)CC2)CC1 | 16% | 96% (active) | -3 | 91% (active) | inactive | inactive | inactive | inactive |
| O=C(N[C@@H](Cc1ccccc1)C(=O)NC1CCCCC1)c1ccc(O)c(-c2cccc(C(F)(F)F)c2)c1 | 36% | 11% | -2 | 96% (active) | inactive | inactive | inactive | inactive |
| CN(CCS(C)(=O)=O)Cc1ccc(-c2ccc3ncnc(Nc4ccc(OCc5cccc(F)c5)c(Cl)c4)c3c2)o1 | 65% (active) | 25% | -1 | 101% (active) | inactive | inactive | inactive | inactive |
| CC(C)N1CCN(C(CN2CCN(CCCOc3cccc(-c4ccccc4)c3)CC2)c2ccc(F)cc2)CC1 (stereo not drawn) | 99% (active) | 100% (active) | -2 | 100% (active) | inactive | inactive | inactive | inactive |
| c1ccc(-c2nnc(-c3ccccn3)nc2NC2CCCCC2)cc1 | 80% (active) | 74% (active) | 6 | 97% (active) | inactive | inactive | inactive | inactive |
| CN(C)CCNc1ncnc2c1[nH]c1ccc(Cl)cc12 | 8% | 7% | 4 | 100% (active) | inactive | inactive | inactive | inactive |
| O=C(c1ccc(-c2ccc(-c3nc4ccc(F)cc4[nH]3)cc2)cc1)N1CCCCC1CN1CCC(O)C1 (stereo not drawn) | 100% (active) | 24% | -1 | 90% (active) | inactive | inactive | inactive | inactive |
| CCc1ccc2c(c1O)CCN(C)C2Cc1ccccc1Cl (stereo not drawn) | 99% (active) | 13% | -3 | 99% (active) | inactive | inactive | inactive | inactive |
| CCn1c(-c2nonc2N)nc2cnc(Oc3cccc(NC(=O)c4ccc(OCCN(C(C)C)C(C)C)cc4)c3)cc21 | 10% | 63% (active) | -6 | 97% (active) | inactive | inactive | inactive | inactive |
| O=C(NC1CCCCC1)N(Cc1ccc(-c2cccc(CNCc3ccc4c(c3)OCO4)c2)cc1)C1CCN(Cc2ccccc2)CC1 | 72% (active) | 23% | 4 | 101% (active) | inactive | inactive | inactive | inactive |
| CN(C)Cc1ccc(-c2ccc3c(Nc4ccc(Oc5ccccc5)cc4)ccnc3c2)o1 | 100% (active) | 10% | 2 | 101% (active) | inactive | inactive | inactive | inactive |
| COc1ccc(CNCc2ccc(-c3cccc(-c4nc5ccc(F)cc5[nH]4)c3)cc2)cc1 | 94% (active) | 33% | 3 | 102% (active) | inactive | inactive | inactive | inactive |
| CCCCCCN1CCC(NCc2cccc3ccccc23)CC1 | 12% | 21% | 0 | 95% (active) | inactive | inactive | inactive | inactive |
